According to PubChem BioAssay (Tox21):
The source made the active and inactive calls. Unless noted, calls come from the whole dose curve; as a rule, active = well fitted curve in the direction sought with a large enough effect in the repeat runs; inconclusive = weak or mixed curves; inactive = no such curve, though single readings can be large; an effect the other way counts as inactive or inconclusive.

Assays:
[1] = qHTS assay to identify small molecule antagonists of the thyroid receptor (TR) signaling pathway (AID 743065); note: nearly all actives have a fitted effect of over 55% in size
In short: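 Antagonism measured as loss of luciferase signal in GH3 cells stably carrying a TRE-luciferase reporter, co-treated with compound and T3 (1 nM final) for 23.5 h at 37 C. Viability was read in the same well by CellTiter-Fluor.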

[2] = tested on: thyroid hormone receptor (rat, GH3 cells); test: qHTS assay to identify small molecule agonists of the thyroid receptor (TR) signaling pathway (AID 743066; calls by dose curve)
[3] = target: Estrogen receptor (Homo sapiens) (UniProt P03372); test: qHTS assay to identify small molecule antagonists of the estrogen receptor alpha (ER-alpha) signaling pathway (AID 743069; active = well fitted curve in the direction sought with a large enough effect in the signal ratio in the repeat runs, not every such curve was filed as active; inconclusive = weak or mixed curves, or effect the other way; inactive = no such curve, though single readings can be large or run the other way; the % refers to the signal ratio)
Chain of Estrogen receptor (Homo sapiens) (P03372 whole entry, looked up): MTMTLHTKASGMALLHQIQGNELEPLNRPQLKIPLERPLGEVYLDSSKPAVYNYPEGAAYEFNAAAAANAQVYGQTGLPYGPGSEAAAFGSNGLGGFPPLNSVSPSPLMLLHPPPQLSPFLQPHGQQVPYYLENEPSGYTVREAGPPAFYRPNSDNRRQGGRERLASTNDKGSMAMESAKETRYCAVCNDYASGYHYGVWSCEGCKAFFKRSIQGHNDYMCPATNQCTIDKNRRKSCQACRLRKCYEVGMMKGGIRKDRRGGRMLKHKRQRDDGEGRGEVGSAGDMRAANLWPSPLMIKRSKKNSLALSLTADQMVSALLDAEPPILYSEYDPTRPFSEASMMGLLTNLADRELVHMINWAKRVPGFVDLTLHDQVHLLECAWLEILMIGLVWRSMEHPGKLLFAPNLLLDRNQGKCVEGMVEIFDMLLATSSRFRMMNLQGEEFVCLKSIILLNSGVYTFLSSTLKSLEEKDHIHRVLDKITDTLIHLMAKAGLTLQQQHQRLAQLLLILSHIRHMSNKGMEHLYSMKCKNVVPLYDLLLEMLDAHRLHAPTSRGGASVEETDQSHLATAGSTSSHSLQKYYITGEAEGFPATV
In short: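 Compound effects are measured against 17beta-estradiol stimulation in HEK293 cells with a UAS-controlled beta-lactamase reporter for ER-alpha. Exposure lasts 18 hr at 37C; LiveBLAzer B/G FRET substrate follows for 2 hr at room temperature.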

[4] = qHTS assay to identify small molecule antagonists of the estrogen receptor alpha (ER-alpha) signaling pathway - cell viability counter screen (AID 743074; calls by dose curve;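 note: HEK293 cells carrying ER-alpha-UAS-bla reporter stimulated with 17beta-estradiol; nearly all actives have a fitted effect of over 45% in size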; note: potency is the fitted concentration of half-maximal effect)
[5] = target: Estrogen receptor (Homo sapiens) (UniProt P03372); test: qHTS assay to identify small molecule agonists of the estrogen receptor alpha (ER-alpha) signaling pathway (AID 743075; calls by dose curve; note: potency is the fitted concentration of half-maximal effect)
[6] = target: Estrogen receptor (Homo sapiens) (UniProt P03372); test: qHTS assay to identify small molecule agonists of the estrogen receptor alpha (ER-alpha) signaling pathway using the BG1 cell line (AID 743079); details: BG1Luc4E2 cells, ERE-luciferase agonist, 22 h; activation: at 70.3 µM (top of the series); note: nearly all actives have a fitted effect of over 20% in size; note: potency is the fitted concentration of half-maximal effect
[7] = qHTS assay to identify small molecule antagonists of the estrogen receptor alpha (ER-alpha) signaling pathway using the BG1 cell line (AID 743080; calls by dose curve;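 note: BG1 cells stimulated with 17beta-estradiol alongside compound; nearly all actives have a fitted effect of over 25% in size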; note: potency is the fitted concentration of half-maximal effect)
In short: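 Quantitative HTS on the Tox21 10K library: BG1 cells with endogenous ER-alpha and ERE-luciferase reporter, 17beta-estradiol stimulation, 21.5 h compound exposure, luminescence endpoint with parallel fluorescence cytotoxicity counter-read.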

[8] = qHTS assay to identify small molecule antagonists of the estrogen receptor alpha (ER-alpha) signaling pathway using the BG1 cell line - cell viability counter screen (AID 743081);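 note: compound given together with 17beta-estradiol as the ER stimulus; nearly all actives have a fitted effect of over 45% in size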
[9] = target: Aromatase (Homo sapiens) (UniProt P11511); test: qHTS assay to identify aromatase inhibitors (AID 743083); note: nearly all actives have a fitted effect of over 55% in size
Chain of Aromatase (Homo sapiens) (P11511 whole entry, looked up): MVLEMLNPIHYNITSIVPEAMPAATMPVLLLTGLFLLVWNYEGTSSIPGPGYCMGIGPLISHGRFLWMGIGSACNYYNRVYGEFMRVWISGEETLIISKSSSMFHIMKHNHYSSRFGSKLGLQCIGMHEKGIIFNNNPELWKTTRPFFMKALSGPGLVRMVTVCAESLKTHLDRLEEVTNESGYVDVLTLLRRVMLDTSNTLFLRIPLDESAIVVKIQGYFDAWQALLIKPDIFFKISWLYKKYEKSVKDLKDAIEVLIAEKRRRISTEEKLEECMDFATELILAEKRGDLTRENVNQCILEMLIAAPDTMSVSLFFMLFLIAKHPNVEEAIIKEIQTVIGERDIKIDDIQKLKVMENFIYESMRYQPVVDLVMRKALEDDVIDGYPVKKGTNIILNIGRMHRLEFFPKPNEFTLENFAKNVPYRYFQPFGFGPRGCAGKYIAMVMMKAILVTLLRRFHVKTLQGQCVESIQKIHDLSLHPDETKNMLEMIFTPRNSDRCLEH

[10] = qHTS assay to identify aromatase inhibitors - cell viability counter screen (AID 743084);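 note: cells stimulated with testosterone during compound exposure; nearly all actives have a fitted effect of over 55% in size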
[11] = target: Aryl hydrocarbon receptor (Homo sapiens) (UniProt P35869); test: qHTS assay to identify small molecule that activate the aryl hydrocarbon receptor (AhR) signaling pathway (AID 743085);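 note: HG2L7.5c1 human HepG2 liver cells with stably integrated DRE-driven firefly reporter; nearly all actives have a fitted effect of over 15% in size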
Chain of Aryl hydrocarbon receptor (Homo sapiens) (P35869 whole entry, looked up): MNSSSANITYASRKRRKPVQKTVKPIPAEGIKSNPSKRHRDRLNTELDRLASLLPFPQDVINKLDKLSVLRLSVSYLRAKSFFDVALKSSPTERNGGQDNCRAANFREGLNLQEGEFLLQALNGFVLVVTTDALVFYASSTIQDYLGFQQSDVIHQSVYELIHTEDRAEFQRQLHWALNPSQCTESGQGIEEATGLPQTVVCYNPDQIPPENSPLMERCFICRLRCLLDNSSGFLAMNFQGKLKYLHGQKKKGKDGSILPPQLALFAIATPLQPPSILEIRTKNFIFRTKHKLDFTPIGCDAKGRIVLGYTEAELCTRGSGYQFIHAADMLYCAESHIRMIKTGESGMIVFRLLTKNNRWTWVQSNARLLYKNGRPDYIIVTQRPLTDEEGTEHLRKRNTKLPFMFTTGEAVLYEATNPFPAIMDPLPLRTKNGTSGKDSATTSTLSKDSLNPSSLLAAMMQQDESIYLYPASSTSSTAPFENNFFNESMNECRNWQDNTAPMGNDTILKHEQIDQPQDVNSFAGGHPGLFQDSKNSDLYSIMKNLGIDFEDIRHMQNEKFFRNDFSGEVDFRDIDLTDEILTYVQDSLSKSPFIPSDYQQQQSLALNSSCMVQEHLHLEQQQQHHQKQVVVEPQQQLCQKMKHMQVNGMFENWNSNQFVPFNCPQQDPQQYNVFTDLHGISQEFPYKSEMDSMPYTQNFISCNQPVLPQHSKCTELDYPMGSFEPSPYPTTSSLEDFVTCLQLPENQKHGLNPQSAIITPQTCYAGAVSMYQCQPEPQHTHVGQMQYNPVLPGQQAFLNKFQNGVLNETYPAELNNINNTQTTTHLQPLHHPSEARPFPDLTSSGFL
In short: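 Luminescence (ONE-Glo) from a dioxin-responsive-element luciferase reporter in HG2L7.5c1 HepG2 cells after 24 hr compound exposure at 37C; viability measured by CellTiter-Fluor fluorescence beforehand.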

[12] = target: Peroxisome proliferator-activated receptor gamma (Homo sapiens) (UniProt P37231); test: qHTS assay to identify small molecule agonists of the peroxisome proliferator-activated receptor gamma (PPARg) signaling pathway (AID 743094; active = well fitted activation curve with a large enough effect in the signal ratio in the repeat runs, not every such curve was filed as active; inconclusive = weak or mixed curves, or effect the other way; inactive = no such curve, though single readings can be large or run the other way; the % refers to the signal ratio)
Chain of Peroxisome proliferator-activated receptor gamma (Homo sapiens) (P37231 whole entry, looked up): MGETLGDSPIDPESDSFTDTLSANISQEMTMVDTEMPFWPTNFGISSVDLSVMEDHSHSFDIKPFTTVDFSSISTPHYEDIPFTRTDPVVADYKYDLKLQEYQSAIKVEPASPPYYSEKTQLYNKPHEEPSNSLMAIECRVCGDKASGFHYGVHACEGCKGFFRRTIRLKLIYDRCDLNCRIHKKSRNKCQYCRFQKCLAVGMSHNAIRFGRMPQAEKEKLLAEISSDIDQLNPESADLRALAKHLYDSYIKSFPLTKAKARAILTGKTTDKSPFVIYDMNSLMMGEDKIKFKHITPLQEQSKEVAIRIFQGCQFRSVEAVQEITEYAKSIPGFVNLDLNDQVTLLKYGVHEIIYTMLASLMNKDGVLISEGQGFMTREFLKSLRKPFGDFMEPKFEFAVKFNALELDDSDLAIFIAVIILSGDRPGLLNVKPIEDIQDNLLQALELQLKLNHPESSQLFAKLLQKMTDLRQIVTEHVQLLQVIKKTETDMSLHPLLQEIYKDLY
In short: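 Quantitative HTS agonist mode: stable HEK293H line with UAS-beta-lactamase reporter under PPARg control, 17 h compound exposure at 37C, fluorescence after 1 h FRET substrate loading at room temperature.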

[13] = qHTS assay to identify small molecule phospholipidosis (PLD) inducers (AID 1259344; active = well fitted curve in the direction sought with a large enough effect; inconclusive = small, poorly fitted or top-dose-only effect, or another doubt; inactive = no such curve, though single readings can be large; an effect the other way counts as inactive or inconclusive)
In short: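 Fluorescent phospholipid staining (LipidTOX Red) measured by automated microscopy in fixed HepG2 cells after 24 h treatment; nuclei counterstained with Hoechst 33342; amiodarone as reference inducer.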

[14] = target: Nuclear receptor subfamily 1 group I member 2 (Rattus norvegicus) (UniProt Q9R1A7); test: Rat pregnane X receptor (rPXR) activation by small molecules, qHTS assay (AID 1346983); details: rPXR luciferase reporter cells, One-Glo luminescence, 24 h; max activation: hits give high values; note: nearly all actives have a fitted effect of over 20% in size
Chain of Nuclear receptor subfamily 1 group I member 2 (Rattus norvegicus) (Q9R1A7 whole entry, looked up): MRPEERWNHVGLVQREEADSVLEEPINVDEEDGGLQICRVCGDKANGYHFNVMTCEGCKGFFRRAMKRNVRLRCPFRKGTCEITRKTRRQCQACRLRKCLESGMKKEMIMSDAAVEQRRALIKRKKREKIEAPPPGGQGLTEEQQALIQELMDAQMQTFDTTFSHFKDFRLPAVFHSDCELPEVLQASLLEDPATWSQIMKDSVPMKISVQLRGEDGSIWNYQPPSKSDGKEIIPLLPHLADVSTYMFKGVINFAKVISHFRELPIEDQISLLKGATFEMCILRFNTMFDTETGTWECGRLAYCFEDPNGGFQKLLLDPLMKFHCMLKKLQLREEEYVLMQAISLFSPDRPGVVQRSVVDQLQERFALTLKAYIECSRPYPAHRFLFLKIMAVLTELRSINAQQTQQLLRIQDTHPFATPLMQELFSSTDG
In short: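 Luminescent readout (One-Glo luciferase, 30 min room temperature) followed 24 hr compound treatment at 37 C of rPXR cells plated 2,000 per well and preincubated 5hr; qHTS format with compounds delivered in DMSO.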

[15] = target: Nuclear receptor subfamily 1 group I member 2 (Homo sapiens) (UniProt O75469); test: CYP3A4 induction through human pregnane X receptor (PXR) by small molecules, qHTS assay (AID 1346984); note: nearly all actives have a fitted effect of over 40% in size
In short: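 Steps: seed DPX-2 cells, 5 hr at 37C; pin-transfer compounds; 24 hr at 37C; add Luciferin-IPA (3uM final), 3 hr at 37C; add One-Glo, 30 min RT; read luminescence.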

[16] = target: Nuclear receptor subfamily 1 group I member 2 (Homo sapiens) (UniProt O75469); test: Human pregnane X receptor (PXR) activation by small molecules, qHTS assay (AID 1346985); note: nearly all actives have a fitted effect of over 40% in size
In short: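 DPX-2 cells (HepG2 co-transfected with a PXR response element and a CYP3A4-promoter luciferase construct) were seeded at 2,000 per well, rested 5 hr at 37C, then exposed to DMSO-dissolved compounds for 24 hr. Activation was read as luciferase luminescence.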

[17] = qHTS assay to identify small molecule that activate the aryl hydrocarbon receptor (AhR) signaling pathway - cell viability counter screen (AID 743086);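 note: HepG2 liver cells carrying the AhR DRE luciferase reporter; nearly all actives have a fitted effect of over 45% in size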
In short: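 Cytotoxicity counter screen: CellTiter-Fluor signal (30 min, 37 C) in 4000 HepG2 cells/well carrying the DRE-luciferase reporter, following 24 h compound exposure at 37 C.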
% is set by controls: 0 for no effect and ±100 for the full control effect.

CCCCCCCCCCCCCCCCCC[N+](C)(C)CCC[Si](OC)(OC)OC
inactive: Potency [1] | Potency [2] | Potency [3] | Potency [4] | Potency [7] | Potency [8] | Potency [9] | Potency [10] | Potency [11] | Potency [12] | Potency [13] | max activation [14] 6.33% | Potency [15] | Potency [16]
active: Potency [5] 23.9 µM [activator] | Potency [6] 5.96 µM

O=[N+]([O-])O[C@@H]1CO[C@H]2[C@@H]1OC[C@@H]2O
inactive: Potency [1] | Potency [2] | Potency [4] | Potency [5] | Potency [6] | Potency [8] | Potency [10] | Potency [17] | Potency [12] | Potency [13] | max activation [14] -3.54% | Potency [15] | Potency [16]

Cc1cc2nc3c(=O)[nH]c(=O)nc-3n(C[C@H](O)[C@H](O)[C@H](O)COP(=O)(O)OP(=O)(O)OC[C@H]3O[C@@H](n4cnc5c(N)ncnc54)[C@H](O)[C@@H]3O)c2cc1C
active: Potency [4] 16.9 µM
inactive: Potency [1] | Potency [2] | Potency [5] | Potency [6] | Potency [7] | Potency [9] | Potency [11] | Potency [13] | max activation [14] -0.0695% | Potency [15] | Potency [16]

Nc1ncnc2c1ncn2CCOCP(=O)(O)O
inactive: Potency [1] | Potency [2] | Potency [3] | Potency [4] | Potency [5] | Potency [6] | Potency [7] | Potency [8] | Potency [10] | Potency [11] | Potency [17] | Potency [12] | Potency [13] | max activation [14] -0.588% | Potency [15] | Potency [16]

CC(O)CN(C)C (stereo unspecified)
inactive: Potency [1] | Potency [2] | Potency [3] | Potency [4] | Potency [7] | Potency [8] | Potency [9] | Potency [10] | Potency [11] | Potency [17] | Potency [12] | Potency [13] | max activation [14] -0.0612% | Potency [15] | Potency [16]
active: Potency [6] 11.9 µM

Cn1c(=O)c2c(ncn2CCOC(=O)C(C)(C)Oc2ccc(Cl)cc2)n(C)c1=O
active: Potency [7] 29.8 µM
inactive: Potency [1] | Potency [2] | Potency [3] | Potency [4] | Potency [5] | Potency [6] | Potency [8] | Potency [9] | Potency [10] | Potency [11] | Potency [17] | Potency [12] | Potency [13] | max activation [14] -1.7% | Potency [15] | Potency [16]

CC1=C(/C=C/C(C)=C/C=C/C(C)=C/C=C/C=C(C)/C=C/C=C(C)/C=C/C2=C(C)C(=O)CCC2(C)C)C(C)(C)CCC1=O
inactive: Potency [1] | Potency [2] | Potency [4] | Potency [9] | Potency [10] | Potency [11] | Potency [17] | Potency [12] | Potency [13] | max activation [14] -3.2% | Potency [15] | Potency [16]
active: Potency [5] 26.8 µM [inconclusive] | Potency [6] 5.31 µM

FC(F)(F)C(F)(F)C(F)(F)C(F)(F)C(F)(F)C(F)(F)F
inactive: Potency [1] | Potency [2] | Potency [4] | Potency [5] | Potency [6] | Potency [7] | Potency [8] | Potency [9] | Potency [10] | Potency [11] | Potency [17] | Potency [12] | Potency [13] | max activation [14] -1.09% | Potency [15] | Potency [16]

CC(C)NCC(O)COc1ccccc1-n1cccc1 (stereo unspecified)
inactive: Potency [1] | Potency [2] | Potency [4] | Potency [8] | Potency [9] | Potency [10] | Potency [11] | Potency [17] | Potency [12] | Potency [13] | max activation [14] 1.86% | Potency [15] | Potency [16]

COc1ccc(C2(C#N)CCC(C(=O)O)CC2)cc1OC1CCCC1 (stereo unspecified)
inactive: Potency [1] | Potency [2] | Potency [3] | Potency [4] | Potency [5] | Potency [8] | Potency [9] | Potency [10] | Potency [17] | Potency [13] | max activation [14] -0.133% | Potency [15] | Potency [16]
active: Potency [6] 29.8 µM

CCOC(=O)[C@H](CS)NCCN[C@@H](CS)C(=O)OCC
inactive: Potency [1] | Potency [2] | Potency [3] | Potency [4] | Potency [5] | Potency [6] | Potency [7] | Potency [8] | Potency [9] | Potency [10] | Potency [11] | Potency [17] | Potency [12] | Potency [13] | max activation [14] -0.64% | Potency [15] | Potency [16]

CC(C)Cc1ccc([C@@H](C)C(=O)NS(C)(=O)=O)cc1
inactive: Potency [1] | Potency [2] | Potency [3] | Potency [4] | Potency [5] | Potency [6] | Potency [7] | Potency [8] | Potency [9] | Potency [10] | Potency [11] | Potency [17] | Potency [12] | Potency [13] | max activation [14] -2.09% | Potency [15] | Potency [16]
